# Measurements taken from PubChem BioAssay AID651813 (National Center for Advancing Translational Sciences (NCATS), 2012).
# About 1,100 (52%) of roughly 2,100 compounds were called active. About 27% were inconclusive and are not listed. So high a share suggests a set chosen from earlier hits. This is one part of the list. Unmarked numbers belong to inactive results. Calls come from the whole dose curve; as a rule, active = well fitted inhibition curve with a large enough effect; inconclusive = small, poorly fitted or top-dose-only effect; inactive = no such curve, though single readings can be large or run the other way.
# Target: DNA dC->dU-editing enzyme APOBEC-3G (Homo sapiens) (UniProt Q9HC16)
# Assay: qHTS for inhibitors of Vif-A3G interactions: Cherry picks counterscreen;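 note: hits raise yellow fluorescence by blocking Vif-driven A3G-eYFP degradation; nearly all actives have a fitted effect of over 70% in size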;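 for max response: max response given as percent of control signal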
# Settings: HeLa A3G-eYFP + Vif (tagged APOBEC3G with the HIV-1 protein that degrades it), eYFP fluorescence, 24 h
# In short: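 Readout is eYFP fluorescence (488 nm excitation, 500-530 nm emission) measured on Acumen Explorer after 24 h compound exposure, several concentrations, at 37 deg C. Cells: HeLa stably co-expressing Vif and C-terminally eYFP-tagged A3G; MG132 positive control.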
# Potency is the fitted concentration of half-maximal effect.
# Chain of DNA dC->dU-editing enzyme APOBEC-3G (Homo sapiens) (Q9HC16 whole entry, looked up): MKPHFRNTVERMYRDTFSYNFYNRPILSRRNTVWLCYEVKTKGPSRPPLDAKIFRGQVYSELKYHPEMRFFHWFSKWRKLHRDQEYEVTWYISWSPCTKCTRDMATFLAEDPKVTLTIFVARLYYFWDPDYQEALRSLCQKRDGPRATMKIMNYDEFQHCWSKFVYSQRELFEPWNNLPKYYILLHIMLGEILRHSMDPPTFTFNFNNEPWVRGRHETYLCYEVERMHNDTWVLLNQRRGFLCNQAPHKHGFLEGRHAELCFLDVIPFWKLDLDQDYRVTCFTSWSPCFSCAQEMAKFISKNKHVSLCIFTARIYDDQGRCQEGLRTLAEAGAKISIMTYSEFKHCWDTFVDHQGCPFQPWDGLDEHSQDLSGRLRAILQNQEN
SMILES,max response,Potency
COc1ccc(-c2cc(NC=O)c3ncc(-c4ccc(OC)c(OC)c4)n3c2)cc1OC,,5.59 µM (active)
COc1ccc(OC)c(-c2cc(-c3cccnc3)nc(N)c2C#N)c1,,5.59 µM (active)
CN(C)c1ccc(/C=C2\SC(=S)N(Nc3ncc(C(F)(F)F)cc3Cl)C2=O)cc1,,5.17 µM (active)
COc1cccc(C(=O)Nc2ccc(N3CCCC3)cc2)c1,,5.59 µM (active)
CCOc1ccc(/C=N/NC(=O)c2cc3c(OC)cccc3[nH]2)cc1,2.03%,
CCc1cccc2c(C(O)c3c[nH]c4ccccc34)c[nH]c12 (centres undefined),,20.6 µM (active)
O=[N+]([O-])c1cc(Cl)c2cccnc2c1O,30.7%,
CCn1c(CNC(=O)c2cc(OC)c(OC)c(OC)c2)cc2cc(C)ccc21,-10.2%,
C1=Cc2ccccc2/C1=C\c1cc2c3c(c1)CCCN3CCC2,,13 µM (active)
CCOC(=O)Nc1cc2c(c(N)n1)N=C(c1ccccc1)CN2,,0.058 µM (active)
COC1=C/C(=C/c2c(N)n3nc(-c4ccc(C)cc4)sc3nc2=O)C=CC1=O,,20.6 µM (active)
O=C1C=C(Nc2ccc(Cl)cc2Cl)CC(c2ccco2)C1 (centres undefined),,5.59 µM (active)
CC(NC(=O)c1ccc(Nc2nc3ccccc3n3nnnc23)cc1)c1ccccc1 (centres undefined),,20.6 µM (active)
N#C/C(=C\c1ccc(Cl)cc1)c1nc2ncccc2[nH]1,-13.6%,
CCOC(=O)c1c(C)[nH]c(C(=O)N/N=C/c2cccc(OC)c2)c1C,,15.8 µM (active)
O=C1NC(=Nc2ccc(O)cc2)S/C1=C/c1ccco1,,8.86 µM (active)
CN(C)c1ccc(/C=C/c2cc(/C=C/c3ccc(N(C)C)cc3)c3ccccc3n2)cc1,,3.66 µM (active)
O=S(=O)(Nc1nc2ccccc2nc1N1CCN(c2ccccn2)CC1)c1ccc(Cl)cc1,,16.4 µM (active)
Nc1nonc1-c1nc2ccccc2n1CC(=O)Nc1cccc(C(F)(F)F)c1,,18.4 µM (active)
CCOc1ccccc1NC(=O)Cn1nnc(C(=O)NCc2cccs2)c1N,,0.651 µM (active)

SMILES,max response,Potency
Cc1noc(C)c1CSc1nc2ccccc2c(=O)n1-c1ccccc1,,4.98 µM (active)
CC1=CN2C(=N)/C(=C/c3ccc([N+](=O)[O-])o3)C(=O)N=C2S1,,17.7 µM (active)
COc1ccc(-c2ccnc(-c3ccc(O)cc3)n2)cc1,,1.58 µM (active)
CCOC(=O)c1c(-c2ccc(OC)cc2)csc1/N=C/C1C(=O)CCCC1=O,-18.7%,
CCS(=O)(=O)Nc1cccc(C2=NN(C(=O)c3ccco3)C(c3ccco3)C2)c1 (centres undefined),,14 µM (active)
CCN(C)c1ccc(/C=C/c2ccnc3ccccc23)cc1,,18.4 µM (active)
COc1ccc2nccc(/C=C/c3ccc(N(C)C)cc3)c2c1,,18.4 µM (active)
CC[n+]1ccc(/C=C/c2c[nH]c3ccccc23)cc1,,9.2 µM (active)
CC(C)CC[n+]1ccccc1/C=C/c1ccc(N(C)C)cc1,,16.4 µM (active)
COc1ccc(NS(=O)(=O)c2cc([N+](=O)[O-])ccc2N/N=C/c2c(C)[nH]c3ccccc23)cc1,,18.4 µM (active)
CN1C(=O)N(C)c2ccc(C=O)c3cccc1c23,1.02%,
CCOC(=O)c1c(-c2ccc(C)cc2)csc1NC(=O)/C(C#N)=C/c1ccc(O)c(OC)c1,57.5%,
COc1cccc(NC(=O)c2oc3ccc(S(=O)(=O)N4CCC5(CC4)OCCO5)cc3c2C)c1,,23.1 µM (active)
COc1ccc(/C=N/NC(=O)c2[nH]nc3c2CCc2ccccc2-3)cc1OC,,3.96 µM (active)
Cc1ccc(C2=NN(C(=O)c3cccs3)C(c3ccccc3O)C2)cc1 (centres undefined),20.9%,
COc1cc(/C=C2\SC(N)=NC2=O)cc(Br)c1O,,17.7 µM (active)
CCOC(=O)N1CCN(C(=O)c2ccccc2-c2ccccc2)CC1,,5.59 µM (active)
CCCN(CCC)c1ccc(/C=C/c2ccnc3ccccc23)cc1,,14.6 µM (active)
CCOC(=O)c1cc(-c2ccccc2)sc1NC(=S)Nc1cc(C)ccn1,,18.4 µM (active)
COc1cc(C(=O)Nc2ccc3ccccc3c2)cc(OC)c1OC,,1.58 µM (active)

SMILES,max response,Potency
Nc1c(C(=O)Nc2ccc(S(=O)(=O)N3CCCC3)cc2)sc2nc3cc4c(cc3cc12)CCC4,,10.3 µM (active)
COc1ccc(N/C=C\C(=O)c2ccc(Br)cc2)cc1OC,,18.4 µM (active)
CC(CC(=O)Nc1ccc2c(c1)c(=O)n(C)n2Cc1ccc(F)cc1)c1ccccc1 (centres undefined),-26%,
Cc1ccc(S(=O)(=O)Nc2cc(-c3nn(C)c(=O)c4ccccc34)ccc2N2CCOCC2)cc1,,15.8 µM (active)
CN(C)c1ccc(/C=N/NC(=O)c2cc(-c3ccc4c(c3)OCO4)n[nH]2)cc1,,12.5 µM (active)
CC(C)(C)n1ncc2c(=O)n(CC(=O)NCc3ccc(F)cc3)cnc21,,7.9 µM (active)
CC1(C(=O)NCc2cccs2)Cc2c(-c3ccc(C(N)=O)cc3)ccnc2O1 (centres undefined),,9.94 µM (active)
Cc1ccc(C(=O)O)cc1Nc1nc2ccccc2n2nnnc12,-28%,
COC(=O)C1=C(Nc2ccc(C)cc2)C=C(C)C(C(=O)OC)C1c1cccc(OC)c1 (centres undefined),,11.2 µM (active)
NC(=O)c1ccc(Cn2c(C(=O)c3cc(Cl)c(N)c(Cl)c3)c3ccccc3[n+]2[O-])cc1,,11.2 µM (active)
COc1cc2c(cc1OC)CN(C(=O)/C=C/c1cccs1)CC2,,1.25 µM (active)
COc1ccc(C(=O)c2sc3nc(-c4ccc(C)cc4)cc(C(F)(F)F)c3c2N)cc1,,0.731 µM (active)
O=C(C(=Cc1ccccc1)CN1CCCCC1)c1ccccc1,,3.14 µM (active)
CO/N=C\CC(=O)Nc1ccc(Cl)c(Cl)c1,,9.94 µM (active)
Cc1cc(C)cc(NC2=NC3(CCCCC3)N=C(N)N2)c1,,19.8 µM (active)
Cc1cc(C)c(S(=O)(=O)Oc2ccccc2[N+](=O)[O-])c(C)c1,,3.53 µM (active)
c1ccc2c(CCc3c[nH]c4ccccc34)ccnc2c1,,16.4 µM (active)
O=C(Nc1ccc(Cl)cn1)c1cccc(S(=O)(=O)N2CCCCCC2)c1,1.56%,
COc1ccc(/C=C/C=C2\NC(=S)NC2=O)cc1,-11.7%,
